Results published in PubChem BioAssay (NCATS).
Results filed as inconclusive are left out. The source made the active and inactive calls. Unless noted, the call rests on the fitted dose curve.

Key:
[1] = qHTS for Inhibitors of the Functional Ribonucleoprotein Complex (vRNP) of Lassa (LASV) Arenavirus: LASV Primary Screen - GLuc reporter signal (AID 1347082; calls by dose curve; tested in HEK293 reporter line; further: nearly all actives have a fitted effect of over 60% in size)
[2] = qHTS for Inhibitors of the Functional Ribonucleoprotein Complex (vRNP) of Lassa (LASV) Arenavirus: Viability assay - alamar blue signal for LASV Primary Screen (AID 1347083; calls by dose curve; tested in HEK293 reporter line; further: nearly all actives have a fitted effect of over 80% in size)
[3] = qHTS for Inhibitors of the Functional Ribonucleoprotein Complex (vRNP) of Lymphocytic Choriomeningitis Arenaviruses (LCMV): Viability assay - alamar blue signal for LCMV Primary Screen (AID 1347085; calls by dose curve; tested in HEK293 reporter line; further: nearly all actives have a fitted effect of over 80% in size)
[4] = target: Nucleoprotein (Lymphocytic choriomeningitis virus (strain Armstrong)) (UniProt P09992); experiment: qHTS for Inhibitors of the Functional Ribonucleoprotein Complex (vRNP) of Lymphocytic Choriomeningitis Arenaviruses (LCMV): LCMV Primary Screen - GLuc reporter signal (AID 1347086); further: nearly all actives have a fitted effect of over 70% in size
Chain of Nucleoprotein (Lymphocytic choriomeningitis virus (strain Armstrong)) (P09992 whole entry, looked up): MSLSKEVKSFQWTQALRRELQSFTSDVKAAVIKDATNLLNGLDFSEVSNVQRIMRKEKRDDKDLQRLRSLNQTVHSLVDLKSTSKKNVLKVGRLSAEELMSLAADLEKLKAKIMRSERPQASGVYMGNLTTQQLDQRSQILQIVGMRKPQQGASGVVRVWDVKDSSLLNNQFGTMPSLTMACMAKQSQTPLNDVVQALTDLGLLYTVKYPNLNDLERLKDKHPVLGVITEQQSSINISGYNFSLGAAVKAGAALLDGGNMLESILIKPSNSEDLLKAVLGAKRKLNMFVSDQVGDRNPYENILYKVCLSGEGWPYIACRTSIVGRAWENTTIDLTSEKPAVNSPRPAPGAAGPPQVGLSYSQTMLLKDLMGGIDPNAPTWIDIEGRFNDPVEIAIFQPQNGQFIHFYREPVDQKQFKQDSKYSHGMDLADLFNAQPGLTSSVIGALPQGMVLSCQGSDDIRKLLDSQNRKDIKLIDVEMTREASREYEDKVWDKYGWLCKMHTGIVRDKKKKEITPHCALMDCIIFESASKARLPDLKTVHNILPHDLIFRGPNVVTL

Measured: Potency
Further: series mostly up to about 57 µM.

O=C(CCCN1CC=C(n2c(=O)[nH]c3ccccc32)CC1)c1ccc(F)cc1
inactive: all assays above

CC(C(O)c1ccc(O)cc1)N1CCC(Cc2ccccc2)CC1 (configuration not stated)
inactive: all assays above

Cc1ccc(C(C)OC(=O)C2(C)CCC(C(=O)O)C2(C)C)cc1 (configuration not stated)
inactive: all assays above

CC1=C(C(=O)OC(C)C)C(c2cccc([N+](=O)[O-])c2)C(C(=O)OC2CN(C(c3ccccc3)c3ccccc3)C2)=C(N)N1 (configuration not stated)
inactive: all assays above

OC[C@@H](O)[C@H](O)[C@H](O)[C@@H](O)CO
inactive: all assays above

O=C(/C=C/c1ccccc1)NCCO
inactive: all assays above

CC[C@H](c1ccc(O)cc1)[C@@H](CC)c1ccc(O)cc1
inactive: all assays above

COc1ccc(CN(CCN(C)C)c2ccccn2)cc1
inactive: all assays above

CCN(CC)CCOC(=O)C(Cc1cccc2ccccc12)CC1CCCO1 (configuration not stated)
inactive: all assays above

NCCNc1cccc2ccccc12
inactive: all assays above

OCC(O)CS (configuration not stated)
inactive: all assays above

CCNC(=O)NCCCOc1cccc(CN2CCCCC2)c1
inactive: all assays above

CCCC(=O)OC[C@@H](OC(=O)CCC)[C@@H](OC(=O)CCC)[C@H](Cn1c2nc(=O)[nH]c(=O)c-2nc2cc(C)c(C)cc21)OC(=O)CCC
inactive: all assays above
